Pf growth 96h: inhibits malaria parasite growth, 96 h; P. falciparum luciferase reporter growth, 96 h; Potency, µM (titrated, usually from 28.7 µM), most hits filed as inhibitors; 320,000 compounds, 6.9% hits; AID 504834
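Two parasite generations (96 h, 37 C, 5% CO2) of compound exposure in infected erythrocytes (0.05% parasitemia, 2% hematocrit). Luciferase-reporter P. falciparum; decreased luminescence indicates inhibited growth, aimed at apicoplast-acting delayed death.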
NS1 inh: blocks influenza NS1 protein function | 270,000 compounds, 0.4% hits | Potency, µM (highest dose often 46.1 µM) | AID 2326; calls by dose curve; also: actives are rising curves; nearly all actives have a fitted effect of over 50% in size
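Compounds were scored for reversing the slow growth caused by influenza A NS1 in S. cerevisiae, measured by optical density at 600 nm. Assay medium contained 2% galactose at pH 6.0; NS1-free yeast of the same strain were the positive control.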
SARS PLpro yeast: SARS-CoV PLP inhibition in yeast | S. cerevisiae expressing SARS-CoV PLpro, growth rescue | Potency, µM (doses to about 32.9 µM), actives largely listed as activators | 330,000 compounds, 0.19% hits; calls by dose curve; also: nearly all actives have a fitted effect of over 55% in size
Pf growth 48h: inhibits P. falciparum growth in the first generation, 48 h; AID 504832; 310,000 compounds, 5.9% hits; Potency, µM (highest dose often 28.7 µM), actives largely listed as inhibitors; P. falciparum luciferase growth in erythrocytes, 48 h
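Here the parasites carry a stable luciferase gene and grow inside erythrocytes in Albumax-based RPMI medium with compound for one erythrocytic cycle. Activity is scored as loss of luminescent signal.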
Hits are given with their value; - = inactive; ? = inconclusive; . = not tested or not shown; [ ] = another dose, or the depositor's remark. Hits are enriched below; roughly 10% of the tested compounds scored in any of these assays. Unless noted, calls follow the shape of the dose curve; as a rule, active = well fitted inhibition curve with a large enough effect; inconclusive = small, poorly fitted or top-dose-only effect, or another doubt; inactive = no such curve, though single readings can be large or run the other way.

SMILES | Pf growth 96h | NS1 inh | SARS PLpro yeast | Pf growth 48h
CCSc1nc2sc3c(c2c(=O)n1-c1ccccc1C)CCN(C)C3 | 1.5µM | - | - | 5.2µM
COc1cccc(C(=O)Nc2ccccc2NC(=O)c2cccc(OC)c2)c1 | 15µM | - | - | -
CCN(c1ccccc1)S(=O)(=O)c1ccc2c(c1)OCCO2 | . | . | - | .
Cc1ccc(SC(C)C(=O)NCCC2=CCCCC2)cc1 (stereo unspecified) | 11.7µM | - | - | -
O=C(C[n+]1cc(-c2ccccc2)n2c1CCC2)N1c2ccccc2Sc2ccccc21 | ? | - | - | 4.1µM
Cc1ccc(Cn2c(O)c(N=NC(=S)Nc3ccccc3F)c3cc(S(=O)(=O)N4CCOCC4)ccc32)cc1 | - | . | - | 3.3µM
CCc1ccc(OCCCCN(C)Cc2ccccc2)cc1 | 13.1µM | - | - | -
COc1ccc(OCC(=O)Nc2ccc(N3CCN(C(=O)c4ccco4)CC3)cc2)cc1 | - | - | - | -
COc1ccccc1NC(=O)c1cc2ccccc2o1 | 5.2µM | - | - | -
COc1ccc(OC)c(C2=NOC(C(=O)NCCN3CCOCC3)C2)c1 (stereo unspecified) | - | - | - | -
COc1ccc(NC(=S)NC(NC(=O)c2ccccc2Cl)C(Cl)(Cl)Cl)c([N+](=O)[O-])c1 (stereo unspecified) | 3.7µM | - | - | .
COc1cc2c(cc1OC)CN(C1CC(=O)N(c3c(C)cccc3C)C1=O)CC2 (stereo unspecified) | ? | . | - | 6.57µM
CC1C/C(=C/c2ccco2)C(=O)/C(=C/c2ccco2)C1 (stereo unspecified) | 8.3µM | - | - | -
Cc1ccc(-c2nnn(CC(=O)N(Cc3ccco3)C(C(=O)NC(C)(C)C)c3ccc(C)o3)n2)o1 (stereo unspecified) | - | - | - | ?
CCOc1ccccc1N1CCN(C(=O)c2ccc(Cl)c(S(=O)(=O)N3CCCCC3)c2)CC1 | 5.22µM | . | - | 11.7µM
CC(NC(=O)Cn1cccc1)c1ccccc1 (stereo unspecified) | - | - | - | -
Cc1ccc(/C=C/C(=O)N2CCCC(C(N)=O)C2)o1 (stereo unspecified) | - | - | - | ?
O=C(NCCCN1CCCCCC1)c1cc2c(=O)oc3ccccc3c2s1 | - | - | - | 2.94µM
Cc1ccc(C(=O)Nc2nc3c(s2)CCCC3)o1 | 13.1µM | - | - | -
O=C(CSc1ccc(-c2cccs2)nn1)NCCc1ccccc1 | 2.9µM | - | - | -
Cc1ccc2nc3c(c(Nc4ccc5c(c4)OCCO5)c2c1)CCC3 | ? | - | - | 4.1µM
CCOc1ccc(C(=O)Nc2ncn[nH]2)cc1 | 2.1µM | - | - | -
CCCNC(=S)NCCN1CCCCC1 | - | - | - | -
O=C(c1ccc(CS(=O)c2cccc(Cl)c2)o1)N1CCOCC1 (stereo unspecified) | ? | - | ? | -
CCc1nc2ccc(C(=O)N3CCN(c4ccc([N+](=O)[O-])cc4)CC3)cc2nc1CC | ? | - | - | ?
SMILES | Pf growth 96h | NS1 inh | SARS PLpro yeast | Pf growth 48h
CCN(CC)Cc1cc(NC2=NS(=O)(=O)c3ccccc32)ccc1OC(=O)c1ccccc1 | 9.3µM | - | - | ?
Cn1nc(C(=O)OCC(=O)Nc2ccc(C(N)=O)cc2)c2ccccc2c1=O | . | . | - | .
O=C(Cc1c(Cl)cccc1Cl)NCCc1ccc(Cl)cc1 | - | - | - | -
Cc1cc(NC(=O)CCC(=O)N(c2ccc(F)cc2)C(C(=O)NC2CCCC2)c2cccnc2)no1 (stereo unspecified) | - | - | - | ?
COc1ccc(-c2cc(C(F)(F)F)nc(SCC(=O)Nc3sc4c(c3C#N)CCC4)n2)cc1 | 1.65µM | - | - | 4.15µM
Cc1cc(=O)[nH]c(N=N/C(=N/Nc2ccc(O)cc2)c2ccccc2)n1 | . | - | - | ?
COc1cc(NC(=S)N2CCN(C)CC2)cc(OC)c1 | - | - | - | -
Cc1cc(C)c2c3c(sc2n1)C(=O)N(c1ccccc1)CC(=O)N3 | - | - | - | -
O=c1ccc(-c2nc3ccccc3n2Cc2ccc(Cl)cc2)c[nH]1 | 9.3µM | - | - | 5.9µM
CC1(C)Cc2c(sc3c2c(=N)n(Cc2ccco2)c(=O)n3Cc2ccccc2)CO1 | - | - | - | 9.3µM
CC(C)[C@H](NC(=O)C1CCCC1)c1nc2ccccc2[nH]1 | - | . | - | -
COc1ccc(CN2CCN(CCCCOc3ccc(Cl)cc3)CC2)c(OC)c1OC | - | - | - | -
O=c1ccc(-c2ccc(S(=O)(=O)Nc3ccccc3Cl)o2)n[nH]1 | - | - | - | ?
O=C1c2ccccc2C(=O)N1CCCc1nc2ccccc2c(=O)n1CCCn1ccnc1 | 1.9µM | - | - | -
CC1C2NC(=O)N(Cc3ccccc3)C1(C)Oc1ccccc12 (stereo unspecified) | ? | . | - | -
O=C(CN1CCN(c2ccccc2)CC1)Nc1ccccc1Cl | - | - | - | -
CCc1nn2cc(C(=O)c3cc(C)ccc3O)cnc2c1-c1ccc(F)cc1 | - | - | - | 2.62µM
Oc1cncc(Cc2ccccc2)c1 | ? | - | - | ?
Cc1noc(C)c1COC(=O)c1ccc2c(c1)OCO2 | 7.4µM | - | - | .
CCOC(=O)C1CCN(C(=O)COC(=O)C23CC4CC(CC(C4)C2)C3)CC1 | . | . | - | .
COC(=O)[C@@]1(C)[C@H]2C(=O)N(C)C(=O)[C@H]2[C@H]2CN=C(SCc3ccc(Cl)cc3)N21 | . | . | - | .
COc1ccc(Oc2nc(-c3ccccc3)ncc2S(=O)(=O)c2ccccc2)cc1 | ? | - | - | 14.7µM
O=C(C1=NN(c2ccccc2)C(=O)CC1)N1CCc2ccccc2C1 | - | - | - | -
C=CCOc1ccccc1CN1CCCC(CCC(=O)N(C)CCc2ccccn2)C1 (stereo unspecified) | 12µM | - | - | -
CCC(=O)O[C@]1(C(=O)CCl)[C@@H](C)CC2C3C[C@H](F)C4=CC(=O)C=CC4(C)[C@@]3(F)C(O)CC21C (stereo partly specified) | - | . | . | 1.9µM
SMILES | Pf growth 96h | NS1 inh | SARS PLpro yeast | Pf growth 48h
Cc1ccc(Cn2nc(C)c(C(=O)NCC(c3cccs3)N3CCOCC3)c2Cl)cc1 (stereo unspecified) | ? | . | . | 12µM
Cc1nn(C(C)C(=O)N2CCc3ccccc32)c(C)c1[N+](=O)[O-] (stereo unspecified) | 5.22µM | - | ? | ?
CCN1CCN(c2ccc(S(=O)(=O)N3CCCCC3)cc2NC(=O)c2ccc([N+](=O)[O-])o2)CC1 | 8.3µM | . | - | 13µM
COc1ccc(O[C@H]2C=C[C@@H](c3ccccc3)O[C@@H]2COC(=O)CC/C(C)=N/OC[C@@H](O)COCc2ccco2)cc1 | ? | - | - | ?
Cc1cc(-c2nn(-c3ccccc3F)cc2CN2CCN(c3ccncc3)CC2)c(C)s1 | ? | - | - | 4.1µM
O=C(Nc1ccc(OCC(F)(F)C(F)F)c(C(F)(F)F)c1)c1ccccc1O | 3.7µM | - | - | 2.1µM
CCOC(=O)CNC(=S)N(Cc1ccccc1F)C1CCCCC1 | - | . | - | ?
CC1CN(c2oc(-c3cccs3)nc2C#N)CC(C)O1 (stereo unspecified) | - | - | - | 10µM
O=C(c1cc2ccccc2cc1O)N1CCN(c2cccc(Cl)c2)CC1 | 11.7µM | . | - | ?
COc1ccc(/C=C2\CCCC3C2=NN(C(=O)CSc2n[nH]c(N)n2)C3c2ccc(OC)cc2)cc1 (stereo unspecified) | ? | - | - | ?
CN1C(=O)/C(=C/c2cccc([N+](=O)[O-])c2)C(=O)N1c1ccccc1 | ? | - | - | -
